Results as given in PubChem BioAssay (NCI).
Values joined by “and” are separate entries in the source; they are usually repeats but may differ in a detail not shown here. Equal values may be shown once. About 83,000 compounds went through this panel and 20% of them were active in at least one assay; those are over-represented in the sample as a whole.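 48-hour exposure, single concentration, 96-well plates; percent growth endpoint where 0 means no net growth. Active: below 10.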 Active and inactive are the calls of the source.

Key:
Assay in all cases: NCI-60 one-dose screen, 48 h (100 = growth as untreated, 0 = no growth, -100 = all killed)
Details in all cases: 10 µM unless noted
NCI-H23 lung = system: NCI-H23 lung
NCI-H226 lung = system: NCI-H226 lung
NCI-H322M lung = system: NCI-H322M lung
HOP-62 NSCLC = system: HOP-62 NSCLC
NCI-H460 lung = system: NCI-H460 lung
HOP-92 NSCLC = system: HOP-92 NSCLC
NCI-H522 lung = system: NCI-H522 lung
A549/ATCC NSCLC = system: A549/ATCC NSCLC
786-0 renal = system: 786-0 renal
COLO 205 colon = system: COLO 205 colon

Measured: growth

CCN(CC)CCOc1ccc2c(c1)C(=O)c1cc(OCCN(CC)CC)ccc1-2
11.3% (inactive) and -4.52% (active): COLO 205 colon
inactive: NCI-H23 lung 79.5% and 71.2% | NCI-H226 lung 99.7% and 73% | NCI-H322M lung 85.8% and 60.6% | HOP-62 NSCLC 58.3% and 38.2% | NCI-H460 lung 46.2% and 12.9% | HOP-92 NSCLC 20% | NCI-H522 lung 99.6% and 69.6% | A549/ATCC NSCLC 55.8% and 50.6%
63.3% (inactive) and -30.9% (active): 786-0 renal

Nc1ccccc1Nc1ccccc1
inactive: NCI-H23 lung 100% and 96.2% | NCI-H226 lung 98.8% and 86.8% | NCI-H322M lung 86.5% and 93% | HOP-62 NSCLC 103% and 91.6% | NCI-H460 lung 94.5% and 104% | HOP-92 NSCLC 136% | A549/ATCC NSCLC 79.2% | 786-0 renal 90.8% and 82.8% | COLO 205 colon 125% and 104%
54% (inactive) and -2.1% (active): NCI-H522 lung

C/C(=N\NC(=O)c1ccncc1)c1ccccc1O
13.9% (inactive) and 8.85% (active): COLO 205 colon
active: NCI-H522 lung 8.84%
inactive: NCI-H23 lung 42.5% and 30.4% | NCI-H226 lung 54.5% and 58.8% | NCI-H322M lung 30.3% and 20.7% | HOP-62 NSCLC 34.3% and 33.7% | NCI-H460 lung 19.3% and 14% | HOP-92 NSCLC 44.5% and 36.7% | A549/ATCC NSCLC 36.4% and 40% | 786-0 renal 31.4% and 22.6%

CCC(O)c1ccccc1 (stereo not drawn)
inactive: NCI-H23 lung 112% and 113% | NCI-H226 lung 96.1% and 109% | NCI-H322M lung 114% and 105% | HOP-62 NSCLC 87.2% and 109% | NCI-H460 lung 106% and 104% | HOP-92 NSCLC 117% and 91.6% | NCI-H522 lung 101% and 86.4% | A549/ATCC NSCLC 104% and 99.4% | 786-0 renal 94.6% and 106% | COLO 205 colon 128% and 111%

Clc1nc(Oc2ccccc2)nc(-c2cn(-c3ccccc3)c3ccccc23)n1
inactive: NCI-H23 lung 14.5% | NCI-H226 lung 80.2% | NCI-H322M lung 93.5% | HOP-62 NSCLC 101% | NCI-H460 lung 97.2% | NCI-H522 lung 111% | A549/ATCC NSCLC 102% | 786-0 renal 101% | COLO 205 colon 98.1%
active: HOP-92 NSCLC -40.8%

O=C(/C=C\c1ccnc2ccccc12)c1ccc([N+](=O)[O-])cc1
inactive: NCI-H23 lung 91.4% and 63% | NCI-H226 lung 85.3% and 68.5% | NCI-H322M lung 112% and 115% | HOP-62 NSCLC 104% and 77.9% | NCI-H460 lung 99.7% and 79.8% | HOP-92 NSCLC 78% and 58% | NCI-H522 lung 36.7% and 67.7% | A549/ATCC NSCLC 91.5% and 78.3% | 786-0 renal 88.8% and 81.4% | COLO 205 colon 118% and 105%

CC1(C)[C@@H](OC(=O)CCC(=O)O)CC[C@]2(C)[C@H]3C(=O)C=C4[C@@H]5C[C@@](C)(C(=O)O)CC[C@]5(C)CC[C@@]4(C)[C@]3(C)CC[C@@H]12
105% (inactive) and -34.8% (active): NCI-H23 lung
107% (inactive) and -28.4% (active): A549/ATCC NSCLC
121% (inactive) and -74.4% (active): HOP-92 NSCLC
104% (inactive) and -75.4% (active): NCI-H226 lung
107% (inactive) and -54.4% (active): NCI-H322M lung
103% (inactive) and -35.3% (active): NCI-H460 lung
113% (inactive) and -3.87% (active): COLO 205 colon
86.5% (inactive) and -40.5% (active): NCI-H522 lung
103% (inactive) and -54.9% (active): HOP-62 NSCLC
98.4% (inactive) and -66.9% (active): 786-0 renal

CC(C)C(=O)Nc1ccc([N+](=O)[O-])c(C(F)(F)F)c1
inactive: NCI-H23 lung 89.5% and 93.9% | NCI-H226 lung 72.5% and 82.8% | NCI-H322M lung 104% and 113% | HOP-62 NSCLC 94.9% and 84.2% | NCI-H460 lung 83.8% and 109% | HOP-92 NSCLC 53.9% and 91.1% | NCI-H522 lung 79.2% and 79.1% | A549/ATCC NSCLC 81.4% and 103% | 786-0 renal 96.4% and 87.2% | COLO 205 colon 93.5% and 117%

CC(/C=N/N1C(=O)c2ccccc2C1=O)c1ccccc1 (stereo not drawn)
inactive: NCI-H23 lung 108% | NCI-H226 lung 90.6% | NCI-H322M lung 98.1% | HOP-62 NSCLC 112% | NCI-H460 lung 108% | NCI-H522 lung 104% | A549/ATCC NSCLC 88.3% | 786-0 renal 102% | COLO 205 colon 114%

COc1cc(NS(C)(=O)=O)ccc1Nc1c2ccccc2nc2c(C)cccc12
inactive: NCI-H322M lung 22.8% and 28.6%
active: NCI-H23 lung -8.23% and 1.07% | NCI-H226 lung -57.6% and -44.9% | HOP-62 NSCLC -17.9% and -32.5% | NCI-H460 lung -36.3% and -9.34% | HOP-92 NSCLC -17.9% | NCI-H522 lung -14.2% | A549/ATCC NSCLC -62.9% | 786-0 renal -41.9% and -40.4% | COLO 205 colon 7.98% and 0.541%

COc1ccc(Cn2c(NCCN=C(N)N)nc(=O)n(Cc3ccc(F)cc3)c2=O)cc1
inactive: NCI-H23 lung 102% and 89.5% | NCI-H226 lung 97.3% and 95.3% | NCI-H322M lung 83% and 90.7% | HOP-62 NSCLC 71.6% and 85.7% | NCI-H460 lung 106% and 104% | HOP-92 NSCLC 82.8% | NCI-H522 lung 90.2% and 97.2% | A549/ATCC NSCLC 108% and 107% | 786-0 renal 98.5% and 103% | COLO 205 colon 105% and 97.8%

CC(=O)Nc1ccc(O)cc1
inactive: NCI-H23 lung 99.3% and 112% and 102% | NCI-H226 lung 92.9% and 106% and 112% | NCI-H322M lung 108% and 111% and 102% | HOP-62 NSCLC 111% and 106% and 104% | NCI-H460 lung 109% and 105% and 108% | HOP-92 NSCLC 80.3% and 120% | NCI-H522 lung 94.3% and 47% | A549/ATCC NSCLC 96.9% and 122% and 108% | 786-0 renal 99.5% and 106% and 103% | COLO 205 colon 105% and 116% and 101%

CCOc1ccc2cc(-c3nn(CC4CCN(C)CC4)c4ncnc(N)c34)ccc2c1
inactive: NCI-H23 lung 74.2% and 63.5% | NCI-H226 lung 83.6% and 67.7% | NCI-H322M lung 92.7% and 87.4% | HOP-62 NSCLC 83.8% and 77.2% | NCI-H460 lung 96.1% and 69.6% | HOP-92 NSCLC 69.1% and 48.8% | NCI-H522 lung 87% and 42.3% | A549/ATCC NSCLC 78.3% and 60.1% | 786-0 renal 80.1% and 55.8% | COLO 205 colon 89.7% and 39.6%

Nc1ncnc2c1ncn2C1CC(O)C(CO)O1 (stereo not drawn)
inactive: NCI-H23 lung 106% and 112% | NCI-H226 lung 101% and 105% | NCI-H322M lung 155% and 112% | HOP-62 NSCLC 109% and 105% | NCI-H460 lung 102% and 124% | NCI-H522 lung 142% and 100% | A549/ATCC NSCLC 101% | 786-0 renal 101% and 105% | COLO 205 colon 116% and 107%
